Measured values published in PubChem BioAssay (NCI).
Where “and” joins values, the source holds several entries; their conditions need not be identical. Identical values can stand only once. This is part of a sample that, as a whole, favours compounds with a hit. Of some 83,000 tested, about 20% had one in any assay.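 In brief: 96-well plates, 48 h treatment, single concentration, percent growth endpoint.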 Calls of active or inactive are those of the source. Rule for the calls: active = growth percent below 10; inactive = the rest.

tested on: MDA-MB-468 breast; assay: NCI-60 one-dose screen, 48 h (100 = growth as untreated, 0 = no growth, -100 = all killed); settings: 10 µM unless noted

Question: For OCCc1ccc(Cl)cc1, which growth is on record?
Answer: 103% (inactive)

Question: How did the growth turn out when Fc1ccc(Nc2nc(NCCNc3ccnc4cc(Cl)ccc34)nc(N3CCOCC3)n2)cc1 was run?
Answer: 16.7% (inactive)

Question: c1ccc(CCNc2c3ccccc3nc3ccccc23)cc1 was tested. Which growth did it give?
Answer: -11.4% (active)

Question: CCOP(=O)(OCC)c1nc(-c2ccccc2)oc1NCc1cccnc1 was tested. Which growth did it give?
Answer: 114% (inactive)

Question: COc1ccc(-c2cncnc2N)cc1OC was tested. Which growth did it give?
Answer: 116% (inactive)

Question: With Cc1ccc(C(=O)Cc2ccccc2)c(O)c1 as the compound, how does the growth read?
Answer: 117% (inactive)

Question: Which growth does the source give for COc1ccc(O)c(-c2cc(-c3ccc(Cl)cc3)c(C#N)c(=O)[nH]2)c1 here?
Answer: 78.8% (inactive)

Question: COc1ccc2c(c1)nnn1c3ncccc3c(N=O)c21 was tested. Which growth did it give?
Answer: -87.8% (active)

Question: How did the growth turn out when Nc1cc(-c2cccc(OC(F)(F)F)c2)nc2ccc(N3CCCC3)cc12 was run?
Answer: -10.7% (active) and -15.9% (active) and -23.5% (active)

Question: For CC(=O)OCC1CCCO1 (stereo not given), which growth is on record?
Answer: 105% (inactive)

Question: For O=C(Nc1cccc(-n2cc(-c3ccncc3)c(-c3ccc(Cl)c(O)c3)n2)c1)Nc1ccc(Cl)c(C(F)(F)F)c1, which growth is on record?
Answer: -49.5% (active)

Question: With Cc1cc(Cl)nc(N(CCNc2ccnc3cc(Cl)ccc23)Cc2ccco2)n1 as the compound, how does the growth read?
Answer: 29.9% (inactive)

Question: CCOC(=O)c1noc2c1CCc1c-2cn(Cc2ccc(OC)cc2)c1-c1cc(OC)c(OC)c(OC)c1 was tested. Which growth did it give?
Answer: 6.06% (active)

Question: For Brc1ccc(-c2nnc3c4[nH]ccc4ncn23)cc1, which growth is on record?
Answer: 104% (inactive)

Question: With O=C(O)c1c[nH]c2ccccc2c1=O as the compound, how does the growth read?
Answer: 114% (inactive)

Question: How did the growth turn out when COc1cc(NC(=O)c2cc(O)c(C/C=C(\C)CCC=C(C)C)c(O)c2)cc2c1O[C@]1(C)CC[C@@H](O)C(C)(C)[C@H]1C2 was run?
Answer: 21.9% (inactive)

Question: With CN(C)c1ccc(/C=N/NC(=O)c2cccc3ccccc23)c(Cl)c1 as the compound, how does the growth read?
Answer: -7.38% (active)

Question: COc1ccc(-c2cc(NC(=O)Nc3ccc(O)cc3)no2)cc1 was tested. Which growth did it give?
Answer: 80.5% (inactive)

Question: Which growth does the source give for Nc1nc(N)c(-c2ccc(Cl)c(Cl)c2)c(CBr)n1 here?
Answer: 84% (inactive)

Question: How did the growth turn out when O=C(NNc1cnccn1)c1nc2cc(F)ccc2n2cccc12 was run?
Answer: -21.7% (active)

Question: How did the growth turn out when C#Cc1nc(/C=C/C(=O)NO)cs1 was run?
Answer: 51.7% (inactive)

Question: For COc1cc(-c2cncn2-c2ccc(-c3nc4ccc(F)cc4s3)cc2)ccc1F, which growth is on record?
Answer: 56.8% (inactive)

Question: How did the growth turn out when S=C1SCN(CCc2ccccc2)CN1CCc1ccccc1 was run?
Answer: 9.02% (active)

Question: Nc1ccc2c(c1)Cc1cc(N)c(Cl)cc1-2 was tested. Which growth did it give?
Answer: 80.4% (inactive)

Question: Which growth does the source give for COc1cc(-c2nc3occn3c2-c2ccnc(NCCNS(=O)(=O)c3ccc(Cl)cc3)n2)ccc1F here?
Answer: 63.1% (inactive)

Question: How did the growth turn out when COc1ccc2occ(C3=C(c4c[nH]c5ccccc45)C(=O)NC3=O)c2c1 was run?
Answer: -2.93% (active)

Question: For CCN(CC)c1cc(N)c(Cc2c(N)cc(N(CC)CC)cc2Cl)c(Cl)c1, which growth is on record?
Answer: -15.8% (active)

Question: With N/C(=N\OC(=O)c1ccccc1)C(Cc1ccccc1)C(=O)NOC(=O)c1ccccc1 (stereo not given) as the compound, how does the growth read?
Answer: 66.1% (inactive)

Question: Which growth does the source give for CC(C)(C)[Si](C)(C)OC1[C@@H](O[Si](C)(C)C(C)(C)C)[C@@H](CNC(=O)NC(=O)CCl)O[C@H]1n1cnc2c(NC(=O)Nc3ccccc3)ncnc21 (stereo not given in full) here?
Answer: -64.6% (active)

Question: Which growth does the source give for O=C(CCCCCCNC(=O)C(O)(O)C(F)(F)F)Nc1ccc(Br)cc1 here?
Answer: 8.56% (active)

Question: With C=C1C(=O)O[C@H]2[C@H]1CC/C(COC(=O)CCCc1c[nH]c3ccccc13)=C\CC[C@@]1(C)O[C@@H]21 as the compound, how does the growth read?
Answer: 23.1% (inactive)

Question: How did the growth turn out when Cn1c(=O)c2c(nc(N/N=C/c3ccccc3Cl)n2C)n(C)c1=O was run?
Answer: 102% (inactive)

Question: Which growth does the source give for COc1cc2c(cc1OC)C(C)N(S(N)(=O)=O)CC2 (stereo not given) here?
Answer: 99.6% (inactive)

Question: Which growth does the source give for O=S(=O)(NCCCNc1nccc(-c2c(-c3ccc(F)cc3)nc3sccn23)n1)c1ccc(F)cc1 here?
Answer: 50.5% (inactive)

Question: How did the growth turn out when O=S(=O)(O)c1ccc(N/N=C/c2ccccc2Cl)cc1 was run?
Answer: 107% (inactive)

Question: O=C1CC2(O)CSc3nc(=O)cc(n32)N1 (stereo not given) was tested. Which growth did it give?
Answer: 109% (inactive)

Question: For CCCCC(CCc1ccccn1)C(=O)c1ccccc1 (stereo not given), which growth is on record?
Answer: 109% (inactive)

Question: CCCN1C(=O)/C(=c2\sc3n(c2=O)NC2C(N=3)N(CC)C(=O)N2CC)c2ccccc21 (stereo not given) was tested. Which growth did it give?
Answer: 14.6% (inactive)

Question: Which growth does the source give for N#C/C(=C\c1cccc(C#N)c1)c1ccccc1 here?
Answer: 106% (inactive)

Question: How did the growth turn out when CN(C)CCN1C(=O)c2c(c3c4ccccc4n4c3c3c2c2ccccc2n3C2CC(O)C(O)C4(C)O2)C1=O (stereo not given) was run?
Answer: 12.8% (inactive)
